# Measurements published in the supplement of paper PMC8728848.
# Many of the other results were omitted from the sample, so the strongest signals are more common in it than they were.
# B1: DCIR (Homo sapiens), Q9UMR7 (protein)
# chain: MTSEITYAEVRFKNEFKSSGINTASSAASKERTAPHKSNTGFPKLLCASLLIFFLLLAISFFIAFVIFFQKYSQLLEKKTTKELVHTTLECVKKNMPVEETAWSCCPKNWKSFSSNCYFISTESASWQDSEKDCARMEAHLLVINTQEEQDFIFQNLQEESAYFVGLSDPEGQRHWQWVDQTPYNESSTFWHPREPSDPNERCVVLNFRKSPKRWGWNDVNCLGPQRSVCEMMKIHL
# Experiments:
# Assay in all cases: glycan array binding signal (z-score within array); higher = stronger binding
# Conditions in all cases: glycan notation: IUPAC condensed, linker removed
# [1] = target: Fuc(a1-2)Gal(b1-4)Glc
# Procedure, shortened: (§1)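 The binding signal is a Z-score computed within each array. Data were drawn from 3228 arrays in the Consortium for Functional Glycomics database, restricted to those with a known protein sequence. Scores were averaged over arrays of the same protein sequence at different concentrations or buffers, and over linkers, and negative values can be taken as non-binding.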
# [2] = target: Fuc(a1-2)Gal(b1-4)[Fuc(a1-3)]GlcNAc(b1-3)Gal(b1-4)[Fuc(a1-3)]GlcNAc
# Procedure, shortened: as §1
# [3] = target: Fuc(a1-2)GlcNAc
# Procedure, shortened: as §1
# [4] = target: Fuc(a1-2)[GalNAc(b1-3)]Gal
# Procedure, shortened: as §1
# [5] = target: Fuc(a1-3)[Gal(b1-4)]GlcNAc(b1-4)Gal(b1-4)[Fuc(a1-3)]GlcNAc
# Procedure, shortened: as §1
# [6] = target: Fuc(b1-3)GlcNAc
# Procedure, shortened: as §1
# [7] = target: Gal(a1-3)Gal(b1-4)GlcNAc
# Procedure, shortened: as §1
# [8] = target: Gal(b1-3)[Fuc(a1-4)]GlcNAc
# Procedure, shortened: as §1
# [9] = target: Gal(b1-4)GalNAc(a1-3)[Fuc(a1-2)]Gal(b1-4)GlcNAc
# Procedure, shortened: as §1
# [10] = target: Gal(b1-4)Glc6S
# Procedure, shortened: as §1
# [11] = target: Gal(b1-4)GlcNAc(b1-2)Man(a1-3)[Gal(b1-4)GlcNAc(b1-2)Man(a1-6)]Man(b1-4)GlcNAc(b1-4)GlcNAc
# Procedure, shortened: as §1
# [12] = target: Gal(b1-4)GlcNAc(b1-6)[Gal(b1-3)]GalNAc
# Procedure, shortened: as §1
# [13] = target: Gal3S(b1-4)Glc
# Procedure, shortened: as §1
# [14] = target: Gal3S(b1-4)GlcNAc6S
# Procedure, shortened: as §1
# [15] = target: Gal3S6S(b1-4)GlcNAc6S
# Procedure, shortened: as §1
# [16] = target: Gal6S(b1-4)Glc6S
# Procedure, shortened: as §1
# [17] = target: GlcNAc(b1-3)Gal
# Procedure, shortened: as §1
# [18] = target: Neu5Ac(a2-3)Gal(b1-4)[Fuc(a1-3)]GlcNAc(b1-3)Gal
# Procedure, shortened: as §1
# [19] = target: Neu5Ac(a2-3)Gal(b1-4)[Fuc(a1-3)]GlcNAc(b1-3)Gal(b1-4)[Fuc(a1-3)]GlcNAc(b1-3)Gal(b1-4)[Fuc(a1-3)]GlcNAc
# Procedure, shortened: as §1
# [20] = target: Neu5Ac(a2-8)Neu5Ac(a2-8)Neu5Ac(a2-3)[GalNAc(b1-4)]Gal(b1-4)Glc
# Procedure, shortened: as §1
binder,measurement,setting,value
B1,glycan array binding signal (z-score),[1],-0.479
same,glycan array binding signal (z-score),[2],-0.367
same,glycan array binding signal (z-score),[3],-0.484
same,glycan array binding signal (z-score),[4],-0.31
same,glycan array binding signal (z-score),[5],0.076
same,glycan array binding signal (z-score),[6],-0.551
same,glycan array binding signal (z-score),[7],0.183
same,glycan array binding signal (z-score),[8],-0.359
same,glycan array binding signal (z-score),[9],-0.129
same,glycan array binding signal (z-score),[10],0.19
same,glycan array binding signal (z-score),[11],4.96
same,glycan array binding signal (z-score),[12],-0.161
same,glycan array binding signal (z-score),[13],-0.426
same,glycan array binding signal (z-score),[14],5.68
same,glycan array binding signal (z-score),[15],7.43
same,glycan array binding signal (z-score),[16],4.52
same,glycan array binding signal (z-score),[17],-0.245
same,glycan array binding signal (z-score),[18],-0.071
same,glycan array binding signal (z-score),[19],-0.372
same,glycan array binding signal (z-score),[20],-0.052
